Measurements as given in PubChem BioAssay.
Active and inactive are the calls of the source.

Tests used:
[1] = system: Plasmodium falciparum Sir2 (PF13_0152, Sir2A); assay: pfSir2 binders on small-molecule microarrays, primary screen, biochemical, small-molecule microarray, 635 nm fluorescence (AID 1098); settings: small-molecule microarray binding, fluorescence 635 nm; higher = more signal;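 note: score merges spot fluorescence intensity with its signal-to-noise ratio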
[2] = small-molecule microarray binders of probe aDKK1, primary screen, biochemical, biotinylated probe, 635/667 nm fluorescence (AID 1099); settings: higher = more signal;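 note: score merges 667nm spot fluorescence with signal to noise across triplicate slides; reference of the scale not given here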
[3] = small-molecule microarray binders of probe aCHRDL2, primary screen, biochemical, biotinylated probe, 635/667 nm fluorescence (AID 1100); settings: higher = more signal
[4] = splicing luciferase reporter signal modulators, primary screen, spliceosome inhibition project, cell-based, HEK293, splice +/- reporter (AID 1101); settings: luminescence, 24 h, higher = more signal, called active from +8 up or from −8 down;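 note: HEK293 cells carrying a splicing-competent luciferase reporter gene; test concentration not given here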
[5] = biological target: Fibroblast growth factor 10 (Homo sapiens) (UniProt O15520); assay: FGF10 binders on small-molecule microarrays, primary screen, biochemical, small-molecule microarray, 635 nm fluorescence (AID 1102); settings: FGF10 binding, fluorescence 635 nm, higher = more signal
[6] = system: glycogen synthase kinase-3 (GSK3A per assay name; protocol says GSK3B); assay: GSK3 binders on small-molecule microarrays, primary screen, biochemical, small-molecule microarray, 635 nm fluorescence, GSK3A (AID 1103); settings: small-molecule microarray binding, fluorescence 635 nm; higher = more signal; note: the record names both GSK3A and GSK3B
[7] = biological target: Epidermal growth factor receptor (Homo sapiens) (UniProt P00533); assay: EGFR binders on small-molecule microarrays, primary screen, biochemical, small-molecule microarray, 635 nm fluorescence (AID 1104); settings: EGFR binding, higher = more signal;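 note: score merges 667 nm emission intensity with spot signal to noise over triplicate slides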
[8] = biological target: Follistatin-related protein 3 (Homo sapiens) (UniProt O95633); assay: FSTL3 binders on small-molecule microarrays, primary screen, biochemical, small-molecule microarray, 635 nm fluorescence (AID 1105); settings: FSTL3 binding, higher = more signal;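 note: score merges emission near 667 nm and signal to noise per printed spot across three slides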
[9] = biological target: Dickkopf-related protein 1 (Homo sapiens) (UniProt O94907); assay: DKK1 binders on small-molecule microarrays, primary screen, biochemical, small-molecule microarray, 635 nm fluorescence scan (AID 1106); settings: DKK1 binding, higher = more signal;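 note: score merges emission near 667 nm with signal to noise over three replicate slides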
[10] = system: Inhibin beta A chain (activin A); assay: INHBA (activin A) binders on microarrays, primary screen, biochemical, small-molecule microarray, 635 nm fluorescence scan (AID 1107); settings: small-molecule microarray binding, higher = more signal;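 note: mouse activin A protein probed at 4.33 µg/mL on printed slides; score merges bound-protein fluorescence near 667 nm with spot signal-to-noise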

Epidermal growth factor receptor (Homo sapiens), sequence (P00533 whole entry, looked up): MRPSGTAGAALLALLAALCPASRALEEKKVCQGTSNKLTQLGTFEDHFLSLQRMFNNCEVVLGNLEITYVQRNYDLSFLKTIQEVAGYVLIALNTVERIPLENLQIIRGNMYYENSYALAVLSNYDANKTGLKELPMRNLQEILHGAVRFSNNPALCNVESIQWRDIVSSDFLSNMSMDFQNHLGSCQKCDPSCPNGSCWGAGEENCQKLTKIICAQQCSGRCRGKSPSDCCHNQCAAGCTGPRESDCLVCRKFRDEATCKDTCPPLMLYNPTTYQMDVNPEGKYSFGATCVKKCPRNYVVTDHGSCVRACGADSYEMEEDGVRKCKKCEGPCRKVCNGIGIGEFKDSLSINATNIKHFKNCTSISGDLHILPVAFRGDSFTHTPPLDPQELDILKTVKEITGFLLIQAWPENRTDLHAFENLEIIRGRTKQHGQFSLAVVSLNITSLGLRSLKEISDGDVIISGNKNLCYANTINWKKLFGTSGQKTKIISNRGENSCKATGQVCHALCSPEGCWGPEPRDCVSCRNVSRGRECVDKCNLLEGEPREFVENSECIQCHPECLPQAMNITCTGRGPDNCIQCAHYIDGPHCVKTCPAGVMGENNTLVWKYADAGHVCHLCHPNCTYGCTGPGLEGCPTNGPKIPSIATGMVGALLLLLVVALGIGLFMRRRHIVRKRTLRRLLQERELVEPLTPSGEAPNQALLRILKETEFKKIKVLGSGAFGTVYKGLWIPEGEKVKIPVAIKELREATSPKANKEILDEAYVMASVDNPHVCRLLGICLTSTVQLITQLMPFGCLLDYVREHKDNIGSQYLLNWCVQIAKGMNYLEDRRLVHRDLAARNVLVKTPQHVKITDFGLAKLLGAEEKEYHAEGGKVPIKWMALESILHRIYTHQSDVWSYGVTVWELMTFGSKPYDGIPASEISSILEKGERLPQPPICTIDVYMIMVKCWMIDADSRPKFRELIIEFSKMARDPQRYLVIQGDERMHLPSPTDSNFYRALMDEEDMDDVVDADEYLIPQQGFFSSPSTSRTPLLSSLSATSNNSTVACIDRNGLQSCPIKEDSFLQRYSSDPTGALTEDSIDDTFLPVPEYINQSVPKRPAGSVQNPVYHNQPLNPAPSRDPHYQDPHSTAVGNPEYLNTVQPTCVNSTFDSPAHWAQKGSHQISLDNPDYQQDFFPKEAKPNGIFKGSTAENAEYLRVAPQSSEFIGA
Follistatin-related protein 3 (Homo sapiens), sequence (O95633 whole entry, looked up): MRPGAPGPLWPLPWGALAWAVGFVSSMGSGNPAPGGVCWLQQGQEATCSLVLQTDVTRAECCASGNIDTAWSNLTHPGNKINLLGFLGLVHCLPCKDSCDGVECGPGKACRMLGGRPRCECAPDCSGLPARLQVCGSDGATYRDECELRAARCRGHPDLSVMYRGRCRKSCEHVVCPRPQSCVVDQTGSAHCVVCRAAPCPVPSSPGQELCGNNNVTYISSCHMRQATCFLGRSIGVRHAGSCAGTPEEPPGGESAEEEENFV
Fibroblast growth factor 10 (Homo sapiens), sequence (O15520 whole entry, looked up): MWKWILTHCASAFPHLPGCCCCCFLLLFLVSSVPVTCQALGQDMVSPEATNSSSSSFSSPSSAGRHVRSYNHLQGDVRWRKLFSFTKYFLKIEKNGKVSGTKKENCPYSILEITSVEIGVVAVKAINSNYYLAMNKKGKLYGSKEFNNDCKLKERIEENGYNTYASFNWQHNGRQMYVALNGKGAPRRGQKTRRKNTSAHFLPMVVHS
Dickkopf-related protein 1 (Homo sapiens), sequence (O94907 whole entry, looked up): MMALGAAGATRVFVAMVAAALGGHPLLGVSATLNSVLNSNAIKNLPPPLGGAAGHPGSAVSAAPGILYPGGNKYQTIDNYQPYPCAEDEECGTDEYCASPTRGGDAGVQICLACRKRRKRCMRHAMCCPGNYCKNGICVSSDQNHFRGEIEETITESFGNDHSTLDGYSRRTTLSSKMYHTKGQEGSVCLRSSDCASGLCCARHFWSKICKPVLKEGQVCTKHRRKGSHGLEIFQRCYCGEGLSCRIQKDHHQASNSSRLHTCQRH

Structure (SMILES)	composite z-score [1]	composite z-score [2]	composite z-score [3]	z-score [4]	composite z-score [5]	composite z-score [6]	composite z-score [7]	composite z-score [8]	composite z-score [9]	composite z-score [10]
COc1ccc(C(=O)Nc2ccc(CN3C(=O)[C@]4(O[C@H](CCn5cc(CCO)nn5)[C@@H]([Si](C)(C)c5ccc(OC)cc5)[C@@H]4C)c4ccccc43)cc2)cc1	0.814	0.3	0.589	5.66 (inactive)	0.898	1.03	0.958	-0.106	-0.0456	1.11
C=CCNC(=O)[C@H]1[C@@H]2C(=O)O[C@@H](c3ccccc3)[C@@H](c3ccccc3)N2[C@@H](c2ccc(O)cc2)[C@]12C(=O)Nc1ccc(C#CCNC(N)=O)cc12	1.5	0.24	0.262	-0.335 (inactive)	-0.327	-0.304	-0.856	-1.03	-0.351	0.323
CO[C@]12C=C(Br)[C@@H](C[C@@H]1c1ccccc1)[C@@]1(CO1)C2=O	0.165	-0.301	-0.708	-0.0249 (inactive)	0.342	0.497	0.496	0.615	0.791	0.737
CC(=O)NCCCC[C@@H]1NC(=O)[C@@H]2C[C@H](C(=O)NCCCCCCN(C)C)[C@H](c3ccc(O)cc3)N2C1=O	1.02	0.363	0.117	-1.45 (inactive)	1.25	1.36	1.31	1.5	1.86	0.11
C=CCC(OC(C)=O)[C@@H]1[C@@H](N(Cc2cc3ccccc3o2)C(=O)c2ccc(C)cc2)c2cc(OCCCO)ccc2N1C(=O)c1ccc2ccccc2n1 (stereo not given in full)	-0.222	0.164	0.504	-0.178 (inactive)	-0.146	-0.216	0.311	0.0952	-0.0273	1.51
CC(C)[Si]1(C(C)C)O[C@@H](c2ccccc2)c2cc(C3CC3)nc(-c3ccc(Oc4ccccc4)cc3)c21	-1.25	-0.105	-0.037	-0.961 (inactive)	-0.318	-0.343	-0.0891	-0.489	-0.159	0.513
C=CCc1cccc([C@H]2N[C@H](C(=O)O)CC[C@@H]2C)c1	0.289	-0.6	-0.832	-0.704 (inactive)	0.219	0.706	0.793	0.778	1.22	1.12
[N-]=[N+]=NCc1ccccc1C[C@@]1(C(=O)O)N=C(c2ccc(OCCCO)cc2)O[C@@H]1c1ccccc1N=[N+]=[N-]	1.44	0.076	0.917	-1.11 (inactive)	0.479	0.771	0.0583	0.633	-0.688	0.911
CCOC(=O)[C@H]1C/C=C/C[C@H](C(=O)OCC)C(=O)O[C@H]2[C@@H](OC)O[C@H](CO)[C@@H](OC(=O)Nc3ccc(Br)cc3)[C@@H]2OC1=O	0.895	-0.0855	0.68	-3.54 (inactive)	0.217	1.02	0.047	0.576	0.251	0.706
C=C[C@H](OC)[C@@H](OC(=O)Nc1ccc(SC)cc1)c1ccc(O)c(F)c1	1.03	-0.145	0.0453	-1.97 (inactive)	1.01	0.0309	-0.133	0.264	-0.39	-0.433
O=C1O[C@@H](c2ccccc2)[C@@H](c2ccccc2)N2[C@@H](c3ccccc3OCCO)[C@]3(C(=O)Nc4ccc(C#CC5=CCCCC5)cc43)[C@@H](C(=O)O)[C@H]12	1.17	0.702	0.51	-2.47 (inactive)	0.289	1.04	0.309	0.87	0.471	1.09
CC(C)=C1C(=O)C(c2ccccc2)=C2CN3C(=O)N(CCc4ccccc4)C(=O)[C@]3(Cc3ccccc3)[C@H]21	-0.34	0.809	1.25	0.514 (inactive)	-0.316	-0.121	-0.972	-0.356	-1.86	0.64
O=C1OCCC=C[C@H]2OC34C=CCN(Cc5ccccc5)C(=O)[C@H]3N(CCO)C(=O)[C@@H]4C12 (stereo not given in full)	-0.37	-0.273	0.0184	-2.82 (inactive)	-0.835	-0.958	-0.844	-0.376	-0.46	1.02
COCCOC(=O)N1C(=O)[C@@]2(c3cc(C#CC4(O)CCCCCC4)ccc31)[C@H](C(=O)N1CCCCCCC1)[C@H]1C(=O)O[C@H](c3ccccc3)[C@H](c3ccccc3)N1[C@@H]2c1ccc(O)cc1	1.26	2.22	1.55	-0.0148 (inactive)	0.808	1.11	0.251	1.34	0.716	1.89
COC(=O)C[C@H]1O[C@]2(C(=O)N(C)c3ccccc32)[C@@H](C)[C@@H]1[Si](C)(C)c1ccc(OC)cc1	0.377	-0.198	-0.514	-1.78 (inactive)	1.29	0.637	0.309	0.558	0.344	-0.27
C#CCNC(/C=C/c1ccccc1)CO (stereo not given)	0.0921	-0.234	-0.565	0.00978 (inactive)	0.311	0.149	0.553	0.326	0.545	0.394
COCCOC(=O)N1C(=O)[C@@]2(c3cc(C#CCCO)ccc31)[C@H](C(=O)N1CCCCCCC1)[C@H]1C(=O)O[C@H](c3ccccc3)[C@H](c3ccccc3)N1[C@@H]2c1ccc(O)cc1	1.46	1.53	1.19	-1.15 (inactive)	0.494	1.28	0.292	1.3	0.4	1.27
